Rows were chosen to be rich in hits. Some 7.8% of all compounds tested hit in one or more screens of this group.
HCV inh: HCV inhibition; Huh7.5.1 HCVcc-Cre infection, luciferase reporter, 44 h; Potency, µM (series often up to 41.8 µM), without a hit: top-dose activity change, negative = inhibition, actives largely listed as inhibitors; 340,000 compounds, 3.4% hits; AID 651820; active = well fitted inhibition curve with a large enough effect; inconclusive = small, poorly fitted or top-dose-only effect, or another doubt; inactive = no such curve, though single readings can be large or run the other way; also: potency is read from the fitted curve at half-maximal effect
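Seed cells (1,000/well) for 4 h; treat with compound and infect with HCVcc-Cre, moi about 0.5. Incubate 44 h, then detect luciferase activity.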
HCMV inh: human cytomegalovirus inhibition; activity change, negative = inhibition, % at 57.5 µM; 410,000 compounds, 4.5% hits; AID 1259415; HFF cells, HCMV-luciferase reporter, 72 h; hits give low values; in the data active = activity change below about -60%; inconclusive = no clear call, values can overlap the other calls; inactive = above about -39%
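Compounds were evaluated in HFFs infected with an HCMV luciferase reporter virus (MOI 1 PFU/cell). Luciferase in lysates collected 72 h post infection served as the replication measure.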
Marburg entry inh: Marburg virus entry inhibition. Marburg virus pseudotyped entry inhibition, cell reporter. Potency, µM (titrated, usually from 37.8 µM), for the others: at the highest dose activity change, negative = inhibition, hits mostly inhibitors. 300,000 compounds, 1.8% hits; calls by dose curve; tested in HEK293 cells; also: potency is read from the fitted curve at half-maximal effect
Lassa entry inh: Lassa virus entry inhibition; 300,000 compounds, 1.2% hits; Potency, µM (doses to about 37.9 µM), without a hit: at the top dose activity change, negative = inhibition, usual class: inhibitors; Lassa virus pseudotype entry inhibition, cell reporter; calls by dose curve; tested in HEK293 cells; also: potency is read from the fitted curve at half-maximal effect; nearly all actives have a fitted effect of over 50% in size
VACV mCherry inh: vaccinia inhibition (mCherry reporter); AID 720579; 310,000 compounds, 0.63% hits; Potency, µM (highest dose often 36.5 µM), for the others: top-dose activity change, negative = inhibition, actives largely listed as inhibitors; Vaccinia virus mCherry reporter infection, fluorescence; calls by dose curve; tested in A549 cells; also: potency is read from the fitted curve at half-maximal effect; nearly all actives have a fitted effect of over 35% in size
VACV Venus inh: vaccinia inhibition (Venus reporter). Vaccinia virus Venus reporter expression, fluorescence. Potency, µM (series often up to 36.5 µM), inactives show at the top dose activity change, negative = inhibition, most hits filed as inhibitors. 330,000 compounds, 0.46% hits. AID 720580; calls by dose curve; tested in A549 cells; also: potency is read from the fitted curve at half-maximal effect; nearly all actives have a fitted effect of over 30% in size
An asterisk follows results filed as active; i = inactive; ? = inconclusive; . = not tested or not shown; [ ] = dose if it differs, or a comment. % is scaled to controls: 0 for no effect and ±100 for the full control effect.

SMILES	HCV inh	HCMV inh	Marburg entry inh	Lassa entry inh	VACV mCherry inh	VACV Venus inh
Fc1ccc(NC(=S)Nc2nccs2)cc1	?	-115.0*	.	.	.	.
CCS(=O)(=O)c1ncc(Cl)c(C(=O)NCc2ccccc2)n1	.	-100.0*	?	?	-13.9%	-10.0%
COCCN1CCN(c2nc(C(=O)Nc3ccc(F)c(Cl)c3)cs2)C1=O	.	-17.8	.	.	.	.
CCN1CCN(CCCNC(=O)c2ccc3c(c2)NC(=O)/C(=C\c2cccc(C)c2)S3)CC1	1.78µM*	?	.	.	.	.
O=C(CCS(=O)(=O)c1ccccc1)Nc1nc(-c2ccccn2)cs1	?	-103.2*	.	.	10µM*	?
CC(=O)C(C(=O)Nc1c(C)cccc1C)N(Cc1ccco1)C(=O)C(=O)c1ccccc1 (stereo not given)	.	-12.2	.	.	.	.
CCOc1ccc(NS(=O)(=O)c2ccc(NC(=S)NC(=O)CC(C)C)cc2)cc1	11.2µM*	-1.4	-20.9%	?	.	?
COc1cccc(NC(=O)CC(=O)Nc2ccc3nc4n(c(=O)c3c2)CCCCC4)c1	.	-72.4*	4.0%[46.1 µM]	15.8%[46.1 µM]	-8.7%	-9.1%
O=C1CCCc2c1[nH]c1c(Br)cccc21	-17.9%	-16.0	15.9%[46.1 µM]	-0.3%	.	11.2µM*
Cc1nn(Cc2ccccc2)c2sc(C(=O)NCc3cccnc3)cc12	7.94µM*	10.0	-6.4%	?	?	-23.3%
CCOC(=O)C(c1c(O)c2ccccc2oc1=O)c1c(O)c2ccccc2oc1=O	.	-25.0	.	.	.	.
CCOC(=O)CSC1=C(C#N)C(c2ccc(C)o2)CC(=O)N1 (stereo not given)	?	-84.4*	.	.	-20.5%	?
CN(CCOc1ccccc1)CC(=O)Nc1cccc(C#N)c1	1.6%	-64.5*	-18.0%[46.1 µM]	2.4%	-7.2%	-3.7%
Cc1cc(C)cc(NC(=O)c2cc(S(=O)(=O)N3CCCCCC3)cn2C)c1	.	-4.2	.	1.1%[46.1 µM]	5.1%	3.6%
Cc1nn(-c2ccccc2)c2c1cc1c(=O)[nH]c(=O)nc-1n2-c1cccc(C(F)(F)F)c1	.	-4.3	6.3%[46.1 µM]	16.0%[46.1 µM]	-9.7%	-9.5%
Cc1ccc(NS(=O)(=O)c2ccc(-c3cc(C)no3)cc2)c(Br)c1	.	-22.0	.	?	-23.3%	-20.6%
N#Cc1c2n(c3c(=O)n(Cc4ccccc4Cl)cnc13)CCCC2	11.2µM*	-31.2	?	?	.	.
O=C(Nc1ccc(OC(=O)c2ccco2)cc1)c1ccco1	14.7%	17.3	24.9%	10.1%	.	.
Cc1nc2nc(SCC(=O)NCCc3ccc(Cl)cc3)nn2c(C)c1Cc1c(F)cccc1Cl	.	-4.1	.	18.9%[46.1 µM]	-17.1%	-2.2%
Cc1ccnc2c(N3C(=O)C4C5c6ccccc6C(c6ccccc65)C4C3=O)cccc12 (stereo not given)	?	?	?	20.6µM*	.	.
CCN(C(=O)c1cc2c(s1)-c1ccccc1OC2)c1cc(OC)ccc1OC	12.6µM*	5.3	.	.	-11.9%	-4.3%
CCOC1=C(NC(=O)C(C)(C)C)CC(OCC)=C(N2CCOCC2)C1	.	.	7.0%[46.1 µM]	.	.	.
CCCCC1(Cc2ccc([N+](=O)[O-])cc2)C(=O)N(c2ccccc2)N(c2ccccc2)C1=O	12.6µM*	-97.7*	7.94µM*	?	?	?
Cc1ccc2nsnc2c1S(=O)(=O)N(Cc1ccco1)Cc1cc2ccc(C)c(C)c2[nH]c1=O	2.2%	-85.3*	1.58µM*	?	-12.3%	-5.9%
COc1cccc(CNC(=O)c2cccn2-c2nnc(N3CCCC3)s2)c1	.	0.0	.	-8.2%[46.1 µM]	-17.2%	-7.1%
SMILES	HCV inh	HCMV inh	Marburg entry inh	Lassa entry inh	VACV mCherry inh	VACV Venus inh
CCc1cccc(NC(=O)c2oc3ccc4c(c3c2C)C(=O)CC(C)(C)O4)c1	.	-60.4*	.	-0.9%[46.1 µM]	-10.1%	-8.1%
O=C(O)C1Nc2ccccc2C2C=CCC12 (stereo not given)	.	.	.	.	-14.6%	13.5%
CCN(CC)c1nc2ccccc2nc1C(=O)Nc1cc(OC)c(OC)c(OC)c1	.	-3.2	.	-17.7%[46.1 µM]	-12.4%	-9.5%
O=C(Nc1cccc(S(=O)(=O)N2CCOCC2)c1)c1cccc(S(=O)(=O)N2CCCC2)c1	?	-11.8	-16.0%	-19.6%	-5.6%	-23.0%
C#Cc1cccc(C(=O)NCc2nc(-c3ccccc3NC(=O)C3CCCO3)oc2C)c1 (stereo not given)	.	.	.	.	-6.7%	1.2%
Cc1ccc(C)n1C1C(=O)N(Cc2ccc(C(C)C)cc2)c2ccc(OC(F)(F)F)cc21 (stereo not given)	.	-27.2	.	.	.	.
CCOc1ccc(NC(=O)c2cc3c(C)nn(-c4ccccc4)c3s2)cc1	.	-65.6*	12.4%[46.1 µM]	-1.9%[46.1 µM]	?	?
O=C(NCc1ccc(Cl)cc1)NC1COc2ccccc2C1 (stereo not given)	.	-10.3	.	-1.1%[46.1 µM]	-10.0%	-9.2%
CN(C)c1ccc(C(C(=O)NC2CCCCC2)N(Cc2ccco2)C(=O)c2snc(C(N)=O)c2N)cc1 (stereo not given)	11.2µM*	-74.5*	3.55µM*	12.6µM*	-14.6%	-5.9%
Cc1cc(C)n(-c2nc(NC(C)(C)C)nc(NC(C)(C)C)n2)n1	?	?	?	10.0%	.	3.6%
COc1ccc(CCNC(=O)c2ccc3c(c2)CCN3S(=O)(=O)c2ccccc2)cc1OC	.	?	-14.5%[46.1 µM]	1.2%[46.1 µM]	-15.0%	-9.5%
Cc1c(C(=O)N(C)C)sc2c1c(=O)n(-c1ccccc1C(F)(F)F)c(=O)n2Cc1ccccc1C#N	.	3.9	.	-3.0%[46.1 µM]	-7.7%	2.0%
O=C(Nc1ccc(Cl)c(Cl)c1)N1CCCCCC1	-12.3%	97.0	?	-0.9%[46.1 µM]	-6.0%	-0.7%
COc1ccc(-c2cc(OC(=O)c3ccc(F)cc3)c3c(C)oc(C)c3c(=O)c2)cc1OC	.	1.1	?	8.2%[46.1 µM]	-8.4%	-7.5%
CCOC(=O)C1(CCOc2ccccc2)CCN(Cc2ccc3nonc3c2)CC1	10µM*	-14.4	5.2%[46.1 µM]	5.8%	-16.5%	-12.4%
O=C(Nc1cc(F)ccc1F)c1ccc(CN2CC(=O)N3CCCCC3C2=O)cc1 (stereo not given)	.	8.6	.	2.0%[46.1 µM]	-15.7%	-18.2%
COc1ccc(C(=O)NCCCN2CCOCC2)cc1OC	26.3%	35.3	-0.2%	-1.0%	.	.
CN(CCOc1ccc(Cl)cc1)C(=O)c1cccc(S(=O)(=O)N2CCN(Cc3ccccc3)CC2)c1	2.51µM*	?	.	.	.	.
COc1ccc(C(=O)c2coc3c2C(=O)C(=O)c2ccccc2-3)cc1	-25.3%	68.2	?	11.2µM*	-13.2%	?
